From PubChem BioAssay (EPA / NIEHS)
Activity calls are given as the source filed them. The calls were made as follows: active = hit-call score of the fitted dose curve at least 0.9, where 1 is the maximum; inactive = score below 0.9.

Legend:
[1] = BSK_hDFCGF_Proliferation: Cell Proliferation Assessment in the BioMAP Diversity Plus: hDFCGF Assay (AID 2283059); settings: primary human foreskin fibroblasts;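 also: curves fitted for both rise and fall of signal versus DMSO baseline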
Outline: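 Total protein read at 560 nm after 0.1% SRB staining of TCA-fixed human skin fibroblasts, […]. Activity is fitted in both directions relative to DMSO as baseline.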

[2] = read-out: Macrophage colony-stimulating factor (MCSF), CSF1 (gene 1435); assay: BSK_hDFCGF_MCSF: BioMAP Diversity Plus: hDFCGF Assay for Macrophage colony-stimulating factor (MCSF) Biomarker Activity (AID 2283060); settings: primary human foreskin fibroblasts; actives raise or lower the signal
Outline: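 ELISA read-out of M-CSF in human dermal foreskin fibroblast cultures, 24 h after chemical dosing; gain or loss of signal fitted bidirectionally relative to DMSO baseline.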

[3] = BSK_hDFCGF_SRB: Viability Assessment in the BioMAP Diversity Plus: hDFCGF Assay (AID 2283061); settings: primary human foreskin fibroblasts;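 also: cells exposed to compound for 24 h before the read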
Outline: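 Primary human foreskin fibroblasts; 24 h post-dose; fixed 10% TCA, stained 0.1% SRB, A560 read; total protein as overt cytotoxicity measure; curves fit bidirectionally vs DMSO control.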

[4] = read-out: TIMP metallopeptidase inhibitor 1 (TIMP1), TIMP1 (gene 7076); assay: BSK_hDFCGF_TIMP1: BioMAP Diversity Plus: hDFCGF Assay for TIMP metallopeptidase inhibitor 1 (TIMP1) Biomarker Activity (AID 2283062); settings: primary human foreskin fibroblasts; actives raise or lower the signal
Outline: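 ELISA readout of TIMP-1 from human dermal foreskin fibroblast cultures 24 h post-dosing. Curves were fitted in both directions against DMSO baseline, with SRB total-protein staining in parallel cultures as a cytotoxicity check.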

[5] = read-out: Monokine induced gamma interferon (MIG), CXCL9 (gene 4283); assay: BSK_hDFCGF_MIG: BioMAP Diversity Plus: hDFCGF Assay for Monokine induced gamma interferon (MIG) Biomarker Activity (AID 2283063); settings: primary human foreskin fibroblasts; actives raise or lower the signal
Outline: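 Fibroblasts (human foreskin, primary) dosed, 24 h, MIG by ELISA; fit bidirectional vs DMSO.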

[6] = read-out: Matrix Metallopeptidase 1 (MMP1), MMP1 (gene 4312); assay: BSK_hDFCGF_MMP1: BioMAP Diversity Plus: hDFCGF Assay for Matrix Metallopeptidase 1 (MMP1) Biomarker Activity (AID 2283064); settings: primary human foreskin fibroblasts; actives raise or lower the signal
Outline: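 hDFCGF primary fibroblasts (human foreskin); chemical added; 24 h; MMP1 by ELISA; bidirectional fit vs DMSO.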

[7] = read-out: Vascular cell adhesion molecule 1 (VCAM1), VCAM1 (gene 7412); assay: BSK_hDFCGF_VCAM1: BioMAP Diversity Plus: hDFCGF Assay for Vascular cell adhesion molecule 1 (VCAM1) Biomarker Activity (AID 2283065); settings: primary human foreskin fibroblasts; actives raise or lower the signal
Outline: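 ELISA read-out of VCAM-1 on human skin fibroblasts, 24 h post-dose; gain or loss of signal fitted bidirectionally against DMSO baseline.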

[8] = BSK_KF3CT_SRB: Viability Assessment in the BioMAP Diversity Plus: KF3CT Assay (AID 2283069); settings: primary human keratinocytes with fibroblasts;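 also: total protein by sulforhodamine B staining as a cytotoxicity measure; read 24 h after compound addition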
Outline: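 Keratinocytes co-cultured with foreskin fibroblasts (human primary); chemical added, 24 h; fix 10% TCA, stain 0.1% SRB, A560. Bidirectional fit vs DMSO.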

[9] = read-out: Interleukin-1 alpha (IL1a), IL1A (gene 3552); assay: BSK_KF3CT_IL1a: BioMAP Diversity Plus: KF3CT Assay for Interleukin-1 alpha (IL1a) Biomarker Activity (AID 2283070); settings: primary human keratinocytes with fibroblasts; actives raise or lower the signal
Outline: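 Chemicals were dosed onto co-cultured human keratinocytes and foreskin fibroblasts, IL-1a was quantified by ELISA at 24 h, and activity was fitted in both directions relative to DMSO controls.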

[10] = read-out: TIMP metallopeptidase inhibitor 2 (TIMP2), TIMP2 (gene 7077); assay: BSK_KF3CT_TIMP2: BioMAP Diversity Plus: KF3CT Assay for TIMP metallopeptidase inhibitor 2 (TIMP2) Biomarker Activity (AID 2283071); settings: primary human keratinocytes with fibroblasts; actives raise or lower the signal
Outline: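 Human primary keratinocyte/foreskin fibroblast co-culture dosed with chemical and sampled at 24 h. TIMP-2 levels quantified by ELISA; bidirectional fitting against DMSO negative control as baseline.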

[11] = read-out: Transforming growth factor beta 1 (TGFb1), TGFB1 (gene 7040); assay: BSK_KF3CT_TGFb1: BioMAP Diversity Plus: KF3CT Assay for Transforming growth factor beta 1 (TGFb1) Biomarker Activity (AID 2283072); settings: primary human keratinocytes with fibroblasts; actives raise or lower the signal
Outline: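 Human keratinocyte plus foreskin fibroblast primary co-culture, dosed with chemical for 24 h. TGF-b1 quantified by ELISA. Activity fitted bidirectionally against DMSO negative control as baseline.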

[12] = read-out: C-C motif chemokine 2 (Homo sapiens) (UniProt P13500); assay: BSK_KF3CT_MCP1: BioMAP Diversity Plus: KF3CT Assay for Monocyte Chemoattractant Protein 1 (MCP1/CCL2) Biomarker Activity (AID 2283073); settings: primary human keratinocytes with fibroblasts; actives raise or lower the signal
Outline: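 KF3CT skin co-culture (keratinocytes/foreskin fibroblasts), 24 h post-dose; MCP-1 by ELISA; gain/loss of signal fit bidirectionally vs DMSO baseline.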

[13] = read-out: urokinase plasminogen activator (uPA), PLAU (gene 5328); assay: BSK_KF3CT_uPA: BioMAP Diversity Plus: KF3CT Assay for urokinase plasminogen activator (uPA) Biomarker Activity (AID 2283075); settings: primary human keratinocytes with fibroblasts; actives raise or lower the signal
Outline: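 ELISA readout of uPA, analyzed for signal gain or loss relative to DMSO, from a human primary keratinocyte–foreskin fibroblast co-culture measured 24 h after chemical treatment.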

CD40, CD40 (gene 958) = assay: BSK_LPS_CD40: BioMAP Diversity Plus: LPS Assay for CD40 Biomarker Activity (AID 2283076); settings: primary human HUVEC with PBMC; actives raise or lower the signal
Outline: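 ELISA readout of CD40 in HUVEC/PBMC co-culture (BSK_LPS system), 24 h post-dosing; bidirectional curve fit, DMSO baseline; parallel SRB total-protein staining for cytotoxicity.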

[14] = read-out: E-selectin (Homo sapiens) (UniProt P16581); assay: BSK_LPS_Eselectin: BioMAP Diversity Plus: LPS Assay for Eselectin Biomarker Activity (AID 2283077); settings: primary human HUVEC with PBMC; actives raise or lower the signal
Outline: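 ELISA readout of E-selectin, 24 h post-dose, HUVEC + PBMC co-culture (LPS system). Gain or loss of signal vs DMSO baseline, bidirectional fit.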

[15] = read-out: Interleukin-8 (IL8), CXCL8 (gene 3576); assay: BSK_LPS_IL8: BioMAP Diversity Plus: LPS Assay for Interleukin-8 (IL8) Biomarker Activity (AID 2283078); settings: primary human HUVEC with PBMC; actives raise or lower the signal
Outline: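 HUVEC + PBMC co-culture, LPS-activated; test chemicals dosed, IL-8 read by ELISA at 24 h. Bidirectional curve fit vs DMSO baseline (gain or loss of signal).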

[16] = read-out: Plasminogen activator inhibitor-1 (PAI1), SERPINE1 (gene 5054); assay: BSK_hDFCGF_PAI1: BioMAP Diversity Plus: hDFCGF Assay for Plasminogen activator inhibitor-1 (PAI1) Biomarker Activity (AID 2283066); settings: primary human foreskin fibroblasts; actives raise or lower the signal
Outline: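 Human foreskin fibroblasts in the hDFCGF system were dosed with compound for 24 h; PAI-1 was quantified by ELISA. Bidirectional curve fitting used DMSO as negative control and baseline.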

[17] = read-out: Intercellular Adhesion Molecule 1 (ICAM1), ICAM1 (gene 3383); assay: BSK_KF3CT_ICAM1: BioMAP Diversity Plus: KF3CT Assay for Intercellular Adhesion Molecule 1 (ICAM1) Biomarker Activity (AID 2283067); settings: primary human keratinocytes with fibroblasts; actives raise or lower the signal
Outline: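 ELISA readout of ICAM-1; KF3CT human skin co-culture (keratinocytes + foreskin fibroblasts), 24 h post-dose; gain/loss fit vs DMSO baseline.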

[18] = read-out: Interferon-gamma inducible Protein 10 (IP10), CXCL10 (gene 3627); assay: BSK_KF3CT_IP10: BioMAP Diversity Plus: KF3CT Assay for Interferon-gamma inducible Protein 10 (IP10) Biomarker Activity (AID 2283068); settings: primary human keratinocytes with fibroblasts; actives raise or lower the signal
Outline: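 Human keratinocyte plus foreskin fibroblast primary co-culture exposed to test chemical for 24 h; IP-10 measured by ELISA. Concentration-response fitted bidirectionally against DMSO control as baseline.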

[19] = read-out: Matrix Metallopeptidase 9 (MMP9), MMP9 (gene 4318); assay: BSK_KF3CT_MMP9: BioMAP Diversity Plus: KF3CT Assay for Matrix Metallopeptidase 9 (MMP9) Biomarker Activity (AID 2283074); settings: primary human keratinocytes with fibroblasts; actives raise or lower the signal
Outline: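 Human keratinocyte/foreskin fibroblast co-culture; compound added; 24 h; MMP-9 by ELISA; bidirectional fit vs DMSO baseline.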

Measured: AC50

E-selectin (Homo sapiens), sequence (P16581 whole entry, looked up): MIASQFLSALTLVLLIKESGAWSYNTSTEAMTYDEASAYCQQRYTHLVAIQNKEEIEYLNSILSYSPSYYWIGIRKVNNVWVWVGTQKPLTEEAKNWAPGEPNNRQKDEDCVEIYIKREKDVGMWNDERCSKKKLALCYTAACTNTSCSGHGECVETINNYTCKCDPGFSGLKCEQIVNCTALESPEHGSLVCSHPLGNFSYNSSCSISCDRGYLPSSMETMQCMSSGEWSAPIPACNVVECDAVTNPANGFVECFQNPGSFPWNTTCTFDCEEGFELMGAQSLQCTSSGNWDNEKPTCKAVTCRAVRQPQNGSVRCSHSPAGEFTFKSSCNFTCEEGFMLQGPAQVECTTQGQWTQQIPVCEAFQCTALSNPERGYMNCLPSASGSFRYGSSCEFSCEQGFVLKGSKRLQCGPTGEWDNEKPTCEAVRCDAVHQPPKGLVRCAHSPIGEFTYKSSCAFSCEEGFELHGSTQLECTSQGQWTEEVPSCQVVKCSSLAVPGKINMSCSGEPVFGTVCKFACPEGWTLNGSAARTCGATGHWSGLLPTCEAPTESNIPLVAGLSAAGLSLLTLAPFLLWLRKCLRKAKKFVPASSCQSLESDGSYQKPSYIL

CC(Cl)(Cl)C(=O)O
active: [1] 0.148 µM
not listed: [16] | [17] | [18] | [19]
inactive: all other assays above

c1nc[nH]n1
not listed: [1]
inactive: all other assays above

CCC(C)(C)c1ccc(O)cc1
not listed: [1] | [14] | [19]
inactive: all other assays above

CCOP(=S)(NC(C)C)Oc1ccccc1C(=O)OC(C)C (stereo not given)
not listed: [16] | [17] | [19]
inactive: all other assays above

CSC(C)(C)C=NO
not listed: [1] | [14] | [18]
inactive: all other assays above

Cc1ccc2c(c1N)C(=O)c1ccccc1C2=O
active: [10] 6.86 µM
not listed: [1] | [14]
inactive: all other assays above

COP(=O)(CCC(=O)NCO)OC
not listed: [11] | [16] | [17] | [18] | [19]
inactive: all other assays above

O=S1(=O)OCC2C(CO1)C1(Cl)C(Cl)=C(Cl)C2(Cl)C1(Cl)Cl (stereo not given)
active: [11] 35.6 µM
not listed: [14] | [16] | [18] | [19]
inactive: all other assays above
